Shown are actives, neighbours in structure and some others; about 7.3% of the full set was active somewhere.
FMDV inh: blocks foot and mouth disease virus. FMDV antiviral cell-based qHTS. Potency, µM (doses to about 57.9 µM), usual class: inhibitors. 410,000 compounds, 1.2% hits. AID 1159524; calls by dose curve; tested in HEK293T cells; further: read-out not given here; nearly all actives have a fitted effect of over 45% in size
Vaccinia Venus: inhibitors of vaccinia virus (Venus reporter); Vaccinia virus Venus reporter expression, fluorescence; Potency, µM (doses to about 36.5 µM), actives largely listed as inhibitors; 330,000 compounds, 0.46% hits; calls by dose curve; tested in A549 cells; further: nearly all actives have a fitted effect of over 30% in size
Vaccinia mCherry: vaccinia inhibition (mCherry reporter); 310,000 compounds, 0.63% hits; AID 720579; Potency, µM (highest dose often 36.5 µM), usual class: inhibitors; Vaccinia virus mCherry reporter infection, fluorescence; calls by dose curve; tested in A549 cells; further: nearly all actives have a fitted effect of over 35% in size
HCMV inh: blocks human cytomegalovirus replication; 410,000 compounds, 4.5% hits; activity change, negative = inhibition, % at 57.5 µM; HFF cells, HCMV-luciferase reporter, 72 h; active compounds read low; in the data active means activity change below about -60%; inconclusive means no clear call, values can overlap the other calls; inactive means above about -39%
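Compounds were evaluated in HFFs infected with an HCMV luciferase reporter virus (MOI 1 PFU/cell). Luciferase in lysates collected 72 h post infection served as the replication measure.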
HCV inhibitor: blocks hepatitis C virus. Huh7.5.1 HCVcc-Cre infection, luciferase reporter, 44 h. Potency, µM (top dose mostly 41.8 µM), hits mostly inhibitors. 340,000 compounds, 3.4% hits
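A cell-based infection assay in which seeded cells (1,000 per well) receive test compound after 4 h, are inoculated with HCVcc-Cre at approximately 0.5 moi, and are incubated 44 h before luminescence detection.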
HCV inh confirm: HCV inhibition, cherry-pick confirmation; HCVcc-Cre infectious virus cell assay, luciferase, inhibition; Potency, µM (series often up to 41.8 µM), most hits filed as inhibitors; 640 compounds, 78% hits; AID 720575; shares compounds with HCV inhibitor; further: nearly all actives have a fitted effect of over 80% in size
HCV cytotox: host cell cytotoxicity counter-screen for HCV inhibitors | shares compounds with HCV inhibitor | HCV host cell line cytotoxicity counterscreen | Potency, µM (series often up to 41.8 µM), actives largely listed as inhibitors | AID 720576 | 640 compounds, 22% hits;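 further: 44 h compound exposure; nearly all actives have a fitted effect of over 55% in size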
Hits are given with their value; i = inactive; ? = inconclusive; nt = not tested or not shown; [ ] = dose if it differs, or a comment. Unless noted, the call rests on the fitted dose curve; in most records, active means well fitted curve in the direction sought with a large enough effect; inconclusive means small, poorly fitted or top-dose-only effect, or another doubt; inactive means no such curve, though single readings can be large; an effect the other way counts as inactive or inconclusive.

SMILES	FMDV inh	Vaccinia Venus	Vaccinia mCherry	HCMV inh	HCV inhibitor	HCV inh confirm	HCV cytotox
N=c1c(S(=O)(=O)c2ccc(Br)cc2)cc2c(=O)n3ccccc3nc2n1C1CCCCC1	i	nt	nt	i	?	14µM	i
COC(=O)c1c(C(=O)OC)c2cccc3cc(-c4ccccc4)c4ccc1c4n32	i	i	nt	i	1.8µM	5.6µM	?
Cc1cccc2cc(C#N)c(NCCCNS(=O)(=O)c3ccc(Cl)cc3)nc12	?	nt	nt	-67	8.9µM	14µM	?
c1ccc(-c2cn(-c3ccccc3)c3[n+]2CCS3)cc1	?	i	i	?	?	nt	nt
COC(=O)[C@H](Cc1ccccc1)N1CC(N2CCCC2)CS1(=O)=O (stereo partly specified)	nt	nt	nt	i	nt	nt	nt
COc1cc(-c2nnc(-c3ccccc3)o2)cc(OC)c1OC	i	i	i	i	?	14µM	i
Cc1ccc(Cn2c(SCC(=O)NCc3ccco3)nc3ccsc3c2=O)cc1	i	nt	nt	i	4.5µM	11µM	i
COc1ccc(CCNC(=O)c2cc3c(=O)n4ccccc4nc3n(CCCN3CCOCC3)c2=N)cc1	i	nt	nt	?	8.9µM	16µM	i
O=C(Nc1nc(-c2ccc(F)cc2)cs1)c1ccc(N2C(=O)CCC2=O)cc1	?	i	i	i	?	nt	nt
Cc1cc(C)c(CN2CCN(C(=O)Cn3cnc4c(OCc5ccccc5)ncnc43)CC2)c(C)c1	?	?	?	-64	0.56µM	2.5µM	5.6µM
CCC1=Nc2cc(C(=O)NCCN3CCOCC3)ccc2Sc2ccc(Br)cc21	i	nt	nt	i	i	nt	nt
CN(C)c1ccc(-c2ccc(CCO)cc2)cc1	nt	i	i	nt	nt	nt	nt
CCC(=O)NCc1cc(-c2nn(C)c(=O)c3ccccc23)ccc1C	i	nt	nt	i	i	nt	nt
COc1cc(C2C3=C(COC3=O)Oc3cc4c(cc32)OCO4)ccc1O (stereo unspecified)	i	?	?	i	i	nt	nt
COC(=O)C1=C(c2ccc(-c3ccccc3)c(F)c2)C[C@@H]2CC[C@H]1N2C(=O)N1CCOCC1	?	i	i	i	3.5µM	7.9µM	7µM
Cc1cccc(Cn2c(O)c(N=NC(=S)Nc3ccccc3F)c3ccccc32)c1	i	nt	nt	i	4µM	7.9µM	?
COc1ccc(CCNC(=O)c2cc3c(=O)n4ccccc4nc3n(C3CCCCC3)c2=N)cc1	?	nt	nt	i	7.9µM	14µM	i
Cc1cccc(C(=O)N=c2c(C#N)cc3c(=O)n4cccc(C)c4nc3n2Cc2ccco2)c1	i	i	i	i	5.6µM	4µM	i
CCOC(=O)c1c(C)nc2c3ccccc3ccn12	i	i	i	i	7.1µM	i	i
Cc1cc(Nc2cccc(F)c2)nc(-c2ccccc2O)n1	nt	?	?	i	4.5µM	7.9µM	i
CCOc1ccccc1NC(=O)NCCn1c(=O)oc2ccc(C)cc21	i	i	i	i	nt	nt	nt
CCN(CC)S(=O)(=O)c1ccc2c(c1)C(=NO)c1cc(S(=O)(=O)N(CC)CC)ccc1-2	20µM	13µM	11µM	i	4.5µM	7µM	?
COc1ccc2c(c1OC)C(=O)N1C2SC[C@H]1C(=O)NC1CC1 (stereo partly specified)	i	i	i	i	1µM	i	i
CC(=O)Nc1ccc(-c2csc(N/N=C(/C)c3ccccc3)n2)cc1	?	i	i	i	1.3µM	6.3µM	i
O=C1OCCN1C(=O)[C@H]1[C@H](c2ccc([N+](=O)[O-])cc2)C(c2ccc(F)cc2)=NN1c1ccc(Br)cc1	i	i	i	i	i	?	i
SMILES	FMDV inh	Vaccinia Venus	Vaccinia mCherry	HCMV inh	HCV inhibitor	HCV inh confirm	HCV cytotox
COCc1cc(N2CCN(C(=O)OC(C)(C)C)C[C@@H]2C)ccc1N1CC[C@@H](O)C1	nt	nt	nt	i	nt	nt	nt
CC(C)Cn1c(N)c(C(=O)CSc2ccccc2)c(=O)n(C)c1=O	20µM	i	?	i	?	7.9µM	?
OC1CCN(c2c3c(nc4cc(-c5ccc(F)cc5)nn24)CCC3)CC1	i	i	i	i	?	5µM	i
CCn1cc2nc(SCC(=O)Nc3ccc(C)cc3)n(Cc3ccc(C)cc3)c(=O)c2n1	i	i	i	i	nt	nt	nt
CCN(CC(=O)Nc1ccc([N+](=O)[O-])cc1OC)c1ccccc1	nt	i	i	i	3.2µM	14µM	i
Nc1nc(N)c(S(=O)(=O)c2ccccc2)c(Nc2ccc(F)cc2)n1	i	i	i	i	nt	nt	nt
CCc1ccccc1N1CC(c2nnc(NC(=O)c3ccco3)s2)CC1=O (stereo unspecified)	i	i	i	i	nt	nt	nt
CCCCNC(=O)CSc1nc2cc3c(cc2c(=O)n1Cc1ccco1)OCO3	?	i	i	-61	?	14µM	i
O=C(NNc1ccnc2cc(Cl)ccc12)C1CCCCC1	?	i	i	-82	2.8µM	0.89µM	1.6µM
Cc1nnsc1C(=O)NC1CCCc2c1cnn2-c1ccc(C(C)(C)C)cc1 (stereo unspecified)	?	nt	nt	-76	1.6µM	3.1µM	5.6µM
O=C(c1ccoc1)N1CCOc2ccc(CN3CCC(Oc4cccnc4)CC3)cc2C1	i	i	i	nt	nt	nt	nt
Cc1ccc(N2CC(NC(=O)C3CC3)CC2=O)cc1C (stereo unspecified)	i	i[7.34 µM]	i[7.34 µM]	i	nt	nt	nt
Cc1ccc(/C=C/c2onc(C)c2S(=O)(=O)N2CCC(C(=O)NCC(C)c3ccccc3)CC2)cc1 (stereo unspecified)	i	i	i	i	nt	nt	nt
COc1ccc(S(=O)(=O)N[C@@H](C)C(=O)OCC(=O)Nc2cc3oc4ccccc4c3cc2OC)cc1	i	i	i	i	6.3µM	22µM	i
CCOc1ccc(CCNc2cc(C)nc3ncnn23)cc1OCC	?	i	i	i	?	nt	nt
Cc1ccc2sc(N(CCCN(C)C)C(=O)c3ccc(Br)s3)nc2c1C	i	i	?	i	7.1µM	?	i
O=C(Nc1ccc([N+](=O)[O-])cc1)c1ccc(S(=O)(=O)N2CCCC2)cc1	i	i	i	i	i	nt	nt
COc1ccccc1Nc1nc2nonc2nc1N1CCCCC1C (stereo unspecified)	i	nt	nt	?	?	?	i
Cc1cc(=O)n2c3ccccc3n(CC(O)CN3CCCC3)c2c1C#N (stereo unspecified)	nt	i	i	?	2µM	13µM	i
O=C(COC(=O)c1ccc(Br)o1)Nc1nc2ccccc2s1	i	nt	nt	i	i	nt	nt
O=C(O)/C=C/c1cn(-c2ccccc2)nc1-c1ccccc1	i	nt	nt	i	i	nt	nt
COc1cc2c(cc1NC(=O)COC(=O)CNS(=O)(=O)c1ccc(C)cc1)oc1ccccc12	i	i	i	i	?	7.9µM	i
COc1ccc(Oc2ncc3nc(-c4cccc(C#N)c4)c(=O)n(CCC#N)c3n2)cc1	i	nt	nt	nt	nt	nt	nt
COc1cc(/C=C/C(=O)Nc2cccc(S(=O)(=O)N3CCOCC3)c2)ccc1OCC#N	?	nt	nt	i	?	2.8µM	i
CC(NC(=O)C1CCOCC1)c1nnc2n1CCN(Cc1ccc3cccnc3c1)CC2 (stereo unspecified)	i	i	i	nt	nt	nt	nt

Bioassay records deposited in PubChem by National Center for Advancing Translational Sciences (NCATS).
